# Screens as filed in PubChem BioAssay.
# Sampled rows, rich in hits. Any-hit rate of the full collection: about 0.54%.
# ERG Ets-DNA blk: blocks human ERG Ets domain binding to DNA; fluorescence polarization, His-ERG Ets domain / labelled DNA; Potency, µM (top dose mostly 76.9 µM), without a hit: at the highest dose FP activity, negative = inhibition, actives largely listed as inhibitors; 0.028% of 370,000 active; AID 624246; active = well fitted inhibition curve with a large enough effect in the polarisation, with a control signal flat; inconclusive = small, poorly fitted or top-dose-only effect, or effect the other way, or a change in a side signal; inactive = no such curve, though single readings can be large or run the other way; the % refers to the polarisation;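 also: polarization taken with two DNA probes labelled with fluorescein and Texas red; % of control where 0% means no effect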
#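 His-tagged ERG Ets domain (1 uM in the protein solution; 300mM KCl, 50mM Tris-HCl, 1mM EDTA, 1mM DTT, pH 7.5) received compound, then a probe mix of 5 nM fluorescein-DNA and 100nM Texas-615-DNA. Fluorescence polarization was read for both dyes.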
# EPAC2 antagonist: antagonists of human EPAC2; EPAC2 GEF exchange of Rap1B-BODIPY-GDP, fluorescence; Q8WZA2; 0.18% of 360,000 active; AID 720708; Potency, µM (titrated, usually from 114 µM), inactives show at the highest dose activity, negative = inhibition, hits mostly inhibitors; also: % is scaled to controls: 0 for no effect and ±100 for the full control effect; nearly all actives have a fitted effect of over 45% in size
# EPAC1 antagonist: EPAC1 (human) antagonism; O95398; EPAC1 GEF assay, Rap1b-BODIPY-GDP exchange fluorescence; Potency, µM (highest dose often 115 µM), without a hit: at the top dose activity change, negative = inhibition, actives largely listed as inhibitors; 0.14% of 360,000 active; AID 720709;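 also: plate controls were vehicle for no effect and positive control for full effect; nearly all actives have a fitted effect of over 50% in size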
# TDP1 block: TDP1 (human) enzyme inhibition; recombinant TDP1, AlphaScreen DNA substrate cleavage; 0.28% of 350,000 active; Potency, µM (series often up to 130 µM), inactives show at the top dose activity change, negative = inhibition, most hits filed as inhibitors; also: % is scaled to controls: 0 for no effect and ±100 for the full control effect; nearly all actives have a fitted effect of over 40% in size
# Target sequence (Q9NUW8 whole entry, looked up): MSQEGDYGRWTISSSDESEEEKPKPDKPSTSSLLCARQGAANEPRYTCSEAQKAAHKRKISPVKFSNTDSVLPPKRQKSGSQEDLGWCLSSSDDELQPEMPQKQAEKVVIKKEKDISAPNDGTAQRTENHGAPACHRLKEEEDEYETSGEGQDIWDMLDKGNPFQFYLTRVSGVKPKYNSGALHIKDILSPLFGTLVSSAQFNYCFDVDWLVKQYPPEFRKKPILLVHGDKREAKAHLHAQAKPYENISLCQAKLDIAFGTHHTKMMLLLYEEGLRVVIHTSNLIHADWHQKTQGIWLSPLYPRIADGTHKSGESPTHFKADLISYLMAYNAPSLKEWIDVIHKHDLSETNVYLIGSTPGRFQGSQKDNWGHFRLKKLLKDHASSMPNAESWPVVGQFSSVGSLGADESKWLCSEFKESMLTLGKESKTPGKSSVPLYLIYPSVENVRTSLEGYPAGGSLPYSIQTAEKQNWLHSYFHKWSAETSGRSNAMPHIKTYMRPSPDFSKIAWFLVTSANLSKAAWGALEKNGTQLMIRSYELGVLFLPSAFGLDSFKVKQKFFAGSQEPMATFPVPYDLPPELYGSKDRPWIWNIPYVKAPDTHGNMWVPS
#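 Compounds were preincubated with Tdp1 (1 nM final) for 15 min at room temperature before substrate (15 nM final) started a 5 min reaction; beads (10 ug/ml final) were then added for 10 min before AlphaScreen detection.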
# EPAC1 agonist: EPAC1 (human) agonism; O95398; EPAC1 agonist qHTS, biochemical assay; response scale: 100% = response to 6.5 mM cAMP; Potency, µM (top dose mostly 154 µM), for inactives: at the highest dose activation, most hits filed as activators; 0.073% of 360,000 active; also: nearly all actives have a fitted effect of over 60% in size
#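 Multi-concentration qHTS readout: loss of Rap1B-bound BODIPY-GDP fluorescence driven by 100 nM EPAC1 with excess GDP (50 uM), monitored kinetically at room temperature; agonist response expressed relative to 6.5 mM cAMP.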
# EPAC2 agonist: activates human EPAC2 exchange factor | AID 720711 | Q8WZA2 | EPAC2 activation, biochemical qHTS; response scale: 100% = 6.5 mM cAMP response | Potency, µM (series often up to 154 µM), for the others: top-dose activation, hits mostly activators | 0.079% of 360,000 active; also: nearly all actives have a fitted effect of over 50% in size
#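 Setup: EPAC2 100 nM, labeled Rap1B complex 250 nM, free GDP 50 uM. Compound titrations pinned in, brief spin, 5 min room temperature incubation. Kinetic fluorescence read over 30 min, normalized to 6.5 mM cAMP.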
# * hit, by the source's call; ? = inconclusive; nt = no result shown; ! = not active in a repeat; [ ] = remark or other dose. Unless noted, calls follow the shape of the dose curve; as a rule, active = well fitted curve in the direction sought with a large enough effect; inconclusive = small, poorly fitted or top-dose-only effect, or another doubt; inactive = no such curve, though single readings can be large; an effect the other way counts as inactive or inconclusive. Potency is read from the fitted curve at half-maximal effect.
SMILES,ERG Ets-DNA blk,EPAC2 antagonist,EPAC1 antagonist,TDP1 block,EPAC1 agonist,EPAC2 agonist
C=CCc1cccc(/C=N/NC(=O)CN2CCN(Cc3ccccc3)CC2)c1O,nt,nt,nt,15.4%,nt,nt
CCOC(=O)/C(C#N)=C\c1cc(C)n(-c2ccccc2)c1C,-0.8%,-4.0%,-2.8%,5.7%,10.6%,12.1%
COc1ccc(C)cc1NC(=O)c1ccccc1NS(=O)(=O)c1ccc(Cl)s1,0.9%,31.6µM*,-13.5%,2.4%,-7.6%,1.7%
Cc1ccccc1OCCCN1CCCC1,-13.2%,6.3%,1.7%,-5.9%,-5.0%,-1.7%
CC(C)(C)OC(=O)CC(=O)NNC(=O)c1nc2ccccc2[nH]1,nt,nt,nt,-2.2%,nt,nt
CC(C)OP(=O)(OC(C)C)C1(NS(=O)(=O)c2ccc(Cl)cc2)C=C(Cl)C(=O)C(Cl)=C1,1.6%,39.8µM*,-20.3%,2.2%,-18.5%,0.6%
NS(=O)(=O)c1ccc(CCNC(=O)c2ccc3nccnc3c2)cc1,0.8%,-2.2%,?,7.94µM*,7.6%,-0.3%
O=C(O)/C(=C\c1ccc(C(F)(F)F)cc1)c1ccc(S(=O)(=O)N2CCCC2)s1,-5.8%[15.4 µM],-4.9%,-18.4%,-1.5%[56.1 µM],-6.2%,3.0%
O=C(Nc1ccc2oc(-c3ccncc3)nc2c1)c1ccc(F)cc1,3.4%,3.3%,8.8%,79.4µM*,0.9%,5.0%
Oc1ccc2c(c1)OCO2,nt,nt,nt,4.2%,nt,nt
O=[N+]([O-])c1ccc(/C=N/Nc2ncc(-c3ccccc3)cn2)cc1,11.9%,5.6%,-7.8%,6.0%,-6.8%,2.7%
COc1ccc(OC)c(NC(=O)C(C)Oc2ccc(Br)cc2)c1 (configuration not stated),4.1%,12.6µM*,-3.7%,0.0%,2.0%,5.0%
C/C(=N\NC(=O)c1cc(O)ccc1O)c1cccc(NC(=O)c2ccc(Cl)cc2)c1,-5.3%,-3.1%,50.1µM*,-17.4%,7.5%,19.2%
Cc1nnc(NC(=O)CSCc2cc(=O)c3ccc(C)c(C)c3[nH]2)s1,2.1%,nt,nt,2.7%,nt,nt
Cn1c2ccccc2c2cc(/C=N/NC(=O)c3cc(O)ccc3O)ccc21,4.7%,-0.2%,56.2µM*,-11.7%,8.6%,7.5%
CC(=O)Nc1ccc(S(=O)(=O)Nc2ccc(C)c(C)c2)cc1,nt,nt,nt,-0.3%,nt,nt
COc1cc(/C=C2\SC(=Nc3ccccc3)NC2=O)cc(Cl)c1O,137.7%,-13.8%,-22.8%,nt,21.9%,9.5%
O=C(COC(=O)/C=C/c1ccco1)Nc1ncc(Cl)cc1Cl,-13.3%,9.8%[57.1 µM],-2.4%,20µM*,-4.1%,2.5%
Cc1c(N2C(=O)CSC2=S)c(=O)n(-c2ccccc2)n1C,95.9%,5.3%,-1.4%,-4.6%,2.9%,1.6%
O=C(Nc1ccccc1C(=O)OCc1cc(=O)n2ccsc2n1)c1ccccc1Cl,1.4%,nt,nt,-3.8%,nt,nt
COc1ccc(C(F)(F)F)cc1NC(=O)C(OC(=O)CNC(=O)c1ccccc1)c1ccccc1 (configuration not stated),nt,nt,nt,-2.1%,nt,nt
Cc1ccc2nc(-c3ccc(C)o3)c(Nc3ccc(Cl)cc3)n2c1,nt,nt,nt,1.9%,nt,nt
Cc1nnc(NC(=O)CSCc2cc(=O)c3ccccc3[nH]2)s1,2.5%,nt,nt,39.8µM*,nt,nt
Cc1ccc2nc(CSc3nnc(-c4ccco4)o3)cc(=O)n2c1,-1.6%,15.7%,2.6%,17.8µM*,-3.6%,4.1%
O=C(CN1C(=O)S/C(=C\c2ccc(O)c([N+](=O)[O-])c2)C1=O)Nc1ccc(N2CCOCC2)cc1,-1.4%,?,10.4%,44.7µM*,0.8%,-3.7%
SMILES,ERG Ets-DNA blk,EPAC2 antagonist,EPAC1 antagonist,TDP1 block,EPAC1 agonist,EPAC2 agonist
CC(C)(C)OC(=O)Cc1nnc(-c2nc3ccccc3[nH]2)o1,nt,nt,nt,-11.6%,nt,nt
COc1ccc(-n2cnc3c(c2=N)C(c2cccc(OC)c2)c2c(ccc4ccccc24)O3)cc1 (configuration not stated),nt,nt,nt,6.8%,nt,nt
Cc1ccccc1OCCN1CCCC1,-17.2%,7.5%,17.6%,79.4µM*,15.9%,12.8%
CCOc1ccc(N(C)c2ccc(/C=C3/SC(=S)NC3=O)cc2)cc1,129.5%,3.9%,-28.5%,5.9%,-7.4%,1.5%
O=C(O)c1cc2cc(Cl)ccc2[nH]1,-15.2%,-14.8%,0.8%,4.3%,-8.1%,9.1%
N#CC1=C(N)SC(N)=C(C#N)C1c1cccc(Oc2ccccc2)c1,nt,50.1µM*,-7.6%,12.6%,17.5%,5.6%
Cc1ccc(NC(=O)CSCC(=O)Nc2nnc(C)s2)cc1,6.9%,4.7%,4.9%,nt,4.3%,3.5%
Cc1cccc(/C=C(\C(=O)O)c2ccc(S(=O)(=O)N3CCCC3)s2)c1,-5.0%,-3.6%,?,11.2µM*,-0.3%,10.9%
C=CCc1cccc2cc(C(=O)Nc3ccc(S(=O)(=O)Nc4nnc(CC)s4)cc3)c(=O)oc12,-11.7%,?,11.2%,50.1µM*,1.2%,-1.9%
COc1ccc(S(=O)(=O)N2CCC(C(=O)NCc3cccnc3)CC2)cc1OC,4.3%,1.6%,-3.0%,4.47µM*,2.4%,2.0%
CCOC(=O)/C=C(\C)Sc1cc(O)c2ccccc2c1O,1.5%,44.7µM*,?,9.6%,-1.5%,7.1%
O=C(CNC(=O)c1ccc(-c2ccccc2)cc1)OC(C(=O)Nc1cc(C(F)(F)F)ccc1Cl)c1ccccc1 (configuration not stated),nt,nt,nt,1.0%,nt,nt
CC(C)N(CCNS(=O)(=O)c1ccc(Cl)cc1)C(C)C,-2.0%,21.4%,3.8%,3.6%,-11.5%,10.3%
CC(Oc1ccc(F)cc1)C(=O)Nc1ccccc1N1CCCCC1 (configuration not stated),-6.4%,-25.0%,6.6%,-9.0%,4.4%,-5.1%
O=C(Nc1nc(-c2ccc3c(c2)OCCO3)cs1)C1CC(=O)N(c2ccc3c(c2)OCCO3)C1 (configuration not stated),nt,nt,nt,3.4%,nt,nt
COc1ccc(/C=C/C(=O)OCC(=O)Nc2cc(S(=O)(=O)N(C)C)ccc2Cl)cc1,-0.3%,1.1%,1.3%,0.0%,-3.1%,3.1%
OCC1OC(Oc2cccc3ccccc23)C(O)C(O)C1O (configuration not stated),-5.2%,5.0%,16.8%,nt,-6.2%,3.3%
O=c1oc2cc(O)ccc2cc1-c1nc2ccccc2o1,nt,8.1%,86.1%,nt,63.1µM*,?
Cc1coc2c1C(=O)C(=O)c1c-2ccc2c(C)cccc12,1.9%,3.7%,79.4µM*,5.9%,-1.9%,-0.5%
O=C1/C(=C/c2ccc(O)c(O)c2)Oc2ccccc21,nt,nt,nt,21.3%,nt,nt
